Assay results as given in PubChem BioAssay AID1159580 (chemical genetic matrix, 2015).
Out of some 5,500 compounds screened, about 2,000 (36%) were called active. Not shown: some 18% with an inconclusive outcome. Cut-off read from the data, not from the text of the source: active = normalized growth mostly below about 0.91 (no sharp cut-off); inconclusive = no clear call, values can overlap the other calls; inactive = mostly above about 0.92. Some of the results follow.

Test: chemical genetic growth profiling, strain panel (AID 1159580);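 note: tested at 20 µM; growth read once vehicle control cultures reached saturation at 30 °C; 1 = growth at the plate median or of vehicle wells; lower values mean less growth of the strain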
Conditions: growth OD
[1] = S. cerevisiae deletion strains, locus YAL013W, strain DEP1, stronger effect = lower value
[2] = S. cerevisiae deletion strains, locus YBR229C, strain ROT2, stronger effect = lower value
[3] = S. cerevisiae deletion strains, locus YDL101C, strain DUN1, stronger effect = lower value
[4] = S. cerevisiae deletion strains, locus YDR150W, strain NUM1, stronger effect = lower value
[5] = S. cerevisiae deletion strains, locus YEL061C, strain CIN8, stronger effect = lower value
[6] = S. cerevisiae deletion strains, locus YGR078C, strain PAC10, stronger effect = lower value
[7] = S. cerevisiae deletion strains, locus YHR030C, strain SLT2, stronger effect = lower value
[8] = S. cerevisiae deletion strains, locus YHR087W, strain rtc3, stronger effect = lower value
[9] = S. cerevisiae deletion strains, locus YJR043C, strain POL32, stronger effect = lower value
[10] = S. cerevisiae deletion strains, locus YJR075W, strain HOC1, stronger effect = lower value
[11] = S. cerevisiae deletion strains, locus YLR039C, strain RIC1, stronger effect = lower value
[12] = S. cerevisiae deletion strains, locus YLR058C, strain SHM2 (second series), stronger effect = lower value
[13] = S. cerevisiae deletion strains, locus YLR085C, strain ARP6, stronger effect = lower value
[14] = S. cerevisiae deletion strains, locus YLR262C, strain YPT6, stronger effect = lower value
[15] = S. cerevisiae deletion strains, locus YML094W, strain GIM5, stronger effect = lower value
[16] = S. cerevisiae deletion strains, locus YMR219W, strain ESC1, stronger effect = lower value
[17] = S. cerevisiae deletion strains, locus YMR263W, strain SAP30, stronger effect = lower value
[18] = S. cerevisiae deletion strains, locus YNL153C, strain GIM3, stronger effect = lower value
[19] = S. cerevisiae deletion strains, locus YNL298W, strain CLA4 (second series), stronger effect = lower value
[20] = S. cerevisiae deletion strains, locus YNL322C, strain KRE1, stronger effect = lower value
[21] = S. cerevisiae deletion strains, locus YNR030W, strain Alg12, stronger effect = lower value
[22] = S. cerevisiae deletion strains, locus YOL006C, strain TOP1, stronger effect = lower value
[23] = S. cerevisiae deletion strains, locus YPL055C, strain LGE1, stronger effect = lower value
[24] = S. cerevisiae deletion strains, locus YPL241C, strain CIN2, stronger effect = lower value
[25] = S. cerevisiae deletion strains, locus YPR135W, strain CTF4, stronger effect = lower value
[26] = S. cerevisiae strains, strain wild type, stronger effect = lower value
[27] = S. cerevisiae deletion strains, locus YCL061C, strain MRC1, stronger effect = lower value
[28] = S. cerevisiae deletion strains, locus YDL134C, strain PPH21, stronger effect = lower value
[29] = S. cerevisiae deletion strains, locus YGR229C, strain SMI1, stronger effect = lower value
[30] = S. cerevisiae deletion strains, locus YKL190W, strain CNB1, stronger effect = lower value

Measured: normalized growth

Cc1onc(-c2c(Cl)cccc2Cl)c1C(=O)Oc1ccc(Cl)c(Cl)c1
inactive: [1] 1.01 | [2] 0.995 | [3] 0.996 | [4] 1.01 | [5] 1.01 | [6] 1.03 | [7] 1.21 | [8] 1.06 | [9] 0.998 | [10] 0.99 | [11] 1.19 | [12] 0.986 | [13] 0.991 | [14] 1.16 | [15] 0.998 | [16] 0.992 | [17] 1.01 | S. cerevisiae deletion strains, locus YNL128W, strain TEP1, stronger effect = lower value 1 | [18] 1.03 | [19] 1.01 | [20] 1.01 | [21] 0.987 | [22] 1.07 | [23] 1 | [24] 0.973 | [25] 1.14 | [26] 1.01

COC(=O)c1c(-c2c(Cl)cccc2Cl)noc1NC(=O)NN1CCCCC1
inactive: [1] 1.02 | [2] 1.02 | [27] 1.01 | [3] 1.01 | [28] 0.993 | [4] 0.993 | [5] 1 | [6] 1.03 | [29] 1 | [7] 0.973 | [8] 1.03 | S. cerevisiae deletion strains, locus YJL187C, strain SWE1, stronger effect = lower value 1.01 | [9] 1.01 | [10] 1.02 | [30] 1 | [11] 0.963 | [12] 1.01 | [13] 0.992 | [14] 0.977 | [15] 1.04 | [16] 1.01 | [17] 1 | S. cerevisiae deletion strains, locus YMR307W, strain GAS1, stronger effect = lower value 1 | [18] 1.01 | [19] 1 | [20] 1.01 | [21] 0.987 | [22] 1.05 | [23] 1.01 | [24] 0.911 | [25] 0.969 | [26] 0.999

Cc1onc(-c2ccccc2)c1NC(=O)Nc1c(Cl)cccc1Cl
active: [11] 0.668 | [14] 0.572
inactive: [1] 0.995 | [2] 0.983 | [27] 0.963 | [3] 0.988 | [28] 0.996 | [4] 0.973 | [5] 0.991 | [6] 1 | [29] 0.996 | [7] 0.811 | [8] 0.975 | [9] 0.969 | [10] 0.975 | [30] 1 | [12] 0.988 | [13] 0.946 | [15] 0.949 | [16] 0.991 | [17] 0.999 | [18] 1.01 | [19] 0.974 | [20] 0.976 | [21] 0.983 | [22] 0.803 | [23] 0.997 | [24] 0.941 | [25] 0.933

Cc1onc(-c2c(F)cccc2Cl)c1C(=O)NNc1cc(Cl)cc(Cl)c1
inactive: S. cerevisiae deletion strains, locus YAR019C, strain CDC15, stronger effect = lower value 0.987 | S. cerevisiae deletion strains, locus YBL105C, strain PKC1, stronger effect = lower value 0.984 | S. cerevisiae deletion strains, locus YBR135W, strain CKS1, stronger effect = lower value 0.987 | S. cerevisiae deletion strains, locus YBR136W, strain MEC1, stronger effect = lower value 0.985 | S. cerevisiae deletion strains, locus YBR160W, strain CDC28, stronger effect = lower value 0.976 | S. cerevisiae deletion strains, locus YDL017W, strain CDC7, stronger effect = lower value 0.989 | S. cerevisiae deletion strains, locus YDL028C, strain MPS1, stronger effect = lower value 0.986 | [3] 0.987 | S. cerevisiae deletion strains, locus YDL108W, strain KIN28, stronger effect = lower value 0.976 | S. cerevisiae deletion strains, locus YDL132W, strain cdc53, stronger effect = lower value 0.989 | S. cerevisiae deletion strains, locus YDL214C, strain PRR2, stronger effect = lower value 0.902 | S. cerevisiae deletion strains, locus YDR052C, strain DBF4, stronger effect = lower value 0.99 | S. cerevisiae deletion strains, locus YDR054C, strain cdc34, stronger effect = lower value 0.982 | S. cerevisiae deletion strains, locus YDR226W, strain ADK1, stronger effect = lower value 0.991 | S. cerevisiae deletion strains, locus YDR477W, strain SNF1, stronger effect = lower value 0.931 | S. cerevisiae deletion strains, locus YER123W, strain YCK3, stronger effect = lower value 0.864 | S. cerevisiae deletion strains, locus YER133W, strain GLC7, stronger effect = lower value 0.937 | S. cerevisiae deletion strains, locus YFL009W, strain cdc4, stronger effect = lower value 0.979 | S. cerevisiae deletion strains, locus YFL029C, strain CAK1, stronger effect = lower value 0.977 | S. cerevisiae deletion strains, locus YFR003C, strain YPI1, stronger effect = lower value 0.987 | S. cerevisiae deletion strains, locus YFR019W, strain FAB1, stronger effect = lower value 0.908 | S. cerevisiae deletion strains, locus YFR028C, strain CDC14, stronger effect = lower value 0.976 | S. cerevisiae deletion strains, locus YGR040W, strain KSS1, stronger effect = lower value 0.894 | S. cerevisiae deletion strains, locus YGR052W, strain FMP48, stronger effect = lower value 0.951 | S. cerevisiae deletion strains, locus YGR092W, strain DBF2, stronger effect = lower value 0.937 | [7] 0.962 | S. cerevisiae deletion strains, locus YHR079C, strain IRE1, stronger effect = lower value 0.939 | S. cerevisiae deletion strains, locus YHR082C, strain KSP1, stronger effect = lower value 0.964 | S. cerevisiae deletion strains, locus YHR205W, strain SCH9, stronger effect = lower value 0.89 | S. cerevisiae deletion strains, locus YIL147C, strain SLN1, stronger effect = lower value 0.989 | S. cerevisiae deletion strains, locus YJL095W, strain BCK1, stronger effect = lower value 0.942 | S. cerevisiae deletion strains, locus YJL128C, strain PBS2, stronger effect = lower value 0.956 | S. cerevisiae deletion strains, locus YJL157C, strain FAR1, stronger effect = lower value 0.916 | S. cerevisiae deletion strains, locus YJR016C, strain ILV3, stronger effect = lower value 0.988 | S. cerevisiae deletion strains, locus YJR066W, strain TOR1 (second series), stronger effect = lower value 0.883 | S. cerevisiae deletion strains, locus YJR066W, strain TOR1, stronger effect = lower value 0.984 | S. cerevisiae deletion strains, locus YKL048C, strain ELM1, stronger effect = lower value 0.878 | S. cerevisiae deletion strains, locus YKL067W, strain YNK1, stronger effect = lower value 0.927 | S. cerevisiae deletion strains, locus YKL101W, strain HSL1, stronger effect = lower value 0.894 | S. cerevisiae deletion strains, locus YKL193C, strain SDS22, stronger effect = lower value 0.98 | S. cerevisiae deletion strains, locus YKL203C, strain TOR2, stronger effect = lower value 0.992 | S. cerevisiae deletion strains, locus YLR133W, strain CKI1, stronger effect = lower value 0.906 | S. cerevisiae deletion strains, locus YLR403W, strain SFP1, stronger effect = lower value 0.901 | S. cerevisiae deletion strains, locus YML070W, strain DAK1, stronger effect = lower value 0.89 | S. cerevisiae deletion strains, locus YMR001C, strain CDC5, stronger effect = lower value 0.98 | S. cerevisiae deletion strains, locus YMR205C, strain PFK2 (second series), stronger effect = lower value 0.936 | S. cerevisiae deletion strains, locus YMR277W, strain FCP1, stronger effect = lower value 0.983 | S. cerevisiae deletion strains, locus YNL006W, strain LST8, stronger effect = lower value 0.984 | S. cerevisiae deletion strains, locus YNL020C, strain ARK1, stronger effect = lower value 0.914 | S. cerevisiae deletion strains, locus YNL161W, strain CBK1, stronger effect = lower value 0.979 | S. cerevisiae deletion strains, locus YNL183C, strain NPR1, stronger effect = lower value 0.935 | S. cerevisiae deletion strains, locus YNL207W, strain RIO2, stronger effect = lower value 0.987 | S. cerevisiae deletion strains, locus YNL222W, strain SSU72, stronger effect = lower value 0.988 | S. cerevisiae deletion strains, locus YNL307C, strain MCK1 (second series), stronger effect = lower value 0.879 | S. cerevisiae deletion strains, locus YOL078W, strain AVO1, stronger effect = lower value 0.978 | S. cerevisiae deletion strains, locus YOL136C, strain PFK27, stronger effect = lower value 0.884 | S. cerevisiae deletion strains, locus YOR061W, strain CKA2, stronger effect = lower value 0.908 | S. cerevisiae deletion strains, locus YOR119C, strain RIO1, stronger effect = lower value 0.972 | S. cerevisiae deletion strains, locus YOR231W, strain MKK1, stronger effect = lower value 0.889 | S. cerevisiae deletion strains, locus YOR329C, strain SCD5, stronger effect = lower value 0.984 | S. cerevisiae deletion strains, locus YPL031C, strain PHO85, stronger effect = lower value 0.936 | S. cerevisiae deletion strains, locus YPL153C, strain RAD53, stronger effect = lower value 0.928 | S. cerevisiae deletion strains, locus YPL204W, strain HRR25, stronger effect = lower value 0.918 | S. cerevisiae deletion strains, locus YPL209C, strain IPL1, stronger effect = lower value 0.979 | S. cerevisiae deletion strains, locus YPR025C, strain CCL1, stronger effect = lower value 0.98 | S. cerevisiae deletion strains, locus YPR106W, strain ISR1, stronger effect = lower value 0.956 | S. cerevisiae deletion strains, locus YPR111W, strain DBF20, stronger effect = lower value 0.955 | S. cerevisiae deletion strains, strain NNK1, stronger effect = lower value 0.955 | S. cerevisiae deletion strains, strain TSCII, stronger effect = lower value 0.986
active: S. cerevisiae deletion strains, locus YLR113W, strain HOG1, stronger effect = lower value 0.798 | S. cerevisiae deletion strains, locus YPL256C, strain CLN2, stronger effect = lower value 0.839
